Holding throughout (test): NCI-60 one-dose screen, 48 h (100 = growth as untreated, 0 = no growth, -100 = all killed)
Conditions in all cases: 10 µM unless noted

For assay [1], the system named is NCI-H23 lung.
In assay [2] the test system is NCI-H322M lung.
Assay [3] deals with HOP-62 NSCLC.
Assay [4] has as its system NCI-H460 lung.
In assay [5] the test system is HOP-92 NSCLC.
Assay [6] concerns NCI-H522 lung.
Assay [7] has as its system A549/ATCC NSCLC.
In assay [8] the test system is 786-0 renal.
In assay [9] the test system is COLO 205 colon.
Assay [10] concerns DU-145 prostate.
For assay [11], the system named is K-562 leukemia.
The subject of assay [12] is MALME-3M melanoma.
Assay [13] concerns MDA-MB-231 breast.
The subject of assay [14] is RXF 393 renal.
The test system of assay [15] is SF-268 CNS.
In assay [16] the test system is SF-295 CNS.
Assay [17] deals with SF-539 CNS.
Assay [18] has as its system UACC-257 melanoma.
Assay [19] concerns M14 melanoma.
Assay [20] relates to HCT-15 colon.

This is part of a sample that, as a whole, favours compounds with a hit. Of some 83,000 tested, about 20% had one in any assay.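 The endpoint reported here, percent growth, reads 100 for growth as untreated, 0 for no net growth and -100 for all cells dead.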 Values without a mark were called inactive. Activity calls are given as the source filed them. Rule for the calls: active = growth percent below 10; inactive = the rest.

For `CCCCC1CCc2cccc3c(SCC(=O)N(C)c4ccc(Cl)cc4)cc[n+]1c23` (stereo not given), the growth in [1] was 98.9%; in assay [2], 110%; in assay [3], 107%; in assay [4] it was 109%; in assay [5] it was 127%; in [6] it was 97.5%. Further, the growth in assay [7] is 106%; in assay [8], 106%; in assay [9], 108%; in assay [10], 108%; in assay [11], 91.5%; in assay [12], 106%. Further, the growth in [13] is 109%; in assay [14], 128%; in assay [15], 113%; in [16], 106%; in assay [17], 110%; in [18] it was 110%. Also, the growth in assay [19] is 105%; in assay [20], 110%.
As to `COC(=O)C1(C)CCC[C@]2(C)[C@H]3C[C@H]4C(C(C)C)=C[C@]3(CC[C@@H]12)[C@H]1[C@@H]4[C@@H](OCC#CCN2CCOCC2)CC[C@@H]1OCC#CCN1CCOCC1` (stereo not given in full), the growth was 82.6% in assay [1]; 102% in assay [2]; 85.3% in [3]; 94% in assay [4]; 54.9% in assay [5]; 74.4% in [6]. The growth in assay [7] is 66.8%; in [8] it was 86.1%; in assay [9], 89.2%; in assay [10] it was 95.5%; in assay [11] it was 70.3%; in assay [12] it was 79.3%. Besides, the growth in assay [13] was 77.2%; in [14] it was 91.9%; in assay [15], 83.7%; in assay [16] it was 93.9%; in assay [17] it was 86.2%; in [18], 83.8%. Besides, the growth in assay [19] was 81.6%; in assay [20], 85.5%.
Consider `COc1cc(-c2c3c(cn2S(=O)(=O)c2ccccc2)-c2nc(N)sc2CC3)cc(OC)c1OC`, for which the growth is 44% in assay [1]; 41% in assay [2]; 53.5% in assay [3]; 6.37% (active) in assay [4]; 60.2% in assay [5]; 19.9% in assay [6]. Further, the growth was 30.7% in assay [7]; 43.4% in assay [8]; -1.14% (active) in assay [9]; 0.0609% (active) in assay [10]; 8.08% (active) in assay [11]; 42.4% in assay [12]. For the same compound, the growth in assay [13] was 19.3%; in [14], 2.6% (active); in [15], 40.7%; in assay [16], 11.2%; in assay [17], -31.8% (active); in assay [18], 74%. Moreover, the growth in [19] was 34.4%; in assay [20], 27.5%.
`COc1cc(CNC(=O)c2ccsc2Nc2ccnc(C(F)(F)F)c2)ccc1O`: the growth was 92.3% in assay [1]; 95.3% in [2]; 126% in assay [3]; 102% in assay [4]; 81.3% in [5]; 87% in assay [6]. The growth was 100% in assay [7]; 98.1% in assay [8]; 106% in assay [9]; 107% in [10]; 96.6% in assay [11]; 64.4% in [12]. In addition, the growth in assay [13] is 102%; in [14] it was 106%; in [15], 94.1%; in [16], 104%; in assay [17], 102%; in assay [18] it was 107%. For the same compound, the results for the growth in [19] and in assay [20] were 100% and 99.1%, respectively.
In the case of `COC(=O)/C(CCC=C(C)C)=C1\[C@@H](OC(C)=O)C[C@@]2(C)[C@H]1C[C@@H](O)[C@H]1[C@@]3(C)CC[C@H](NC(=O)c4cnccn4)[C@@H](C)[C@@H]3CC[C@@]12C`, the growth is 103% in assay [1]; 108% in [2]; 102% in assay [3]; 109% in assay [4]; 100% in [5]; 89.6% in assay [6]. The growth was 97.9% in [7]; 92.2% in assay [8]; 110% in assay [9]; 93.7% in [10]; 85.5% in assay [11]; 100% in [12]. Further, the growth in [13] was 96.5%; in assay [14] it was 107%; in assay [15], 94.8%; in assay [16], 103%; in assay [17] it was 105%; in [18], 110%. Moreover, the growth in assay [19] was 99.8%; in assay [20], 96.3%.
Take `NCCOc1ccccc1/C=C1\c2ccccc2-c2ccc([N+](=O)[O-])cc21`: the growth in assay [1] is 1.49% (active); in assay [2], 51.1%; in assay [3], -71.1% (active); in [4], -85.1% (active); in assay [5] it was -1.14% (active); in [6] it was 21.3%. Moreover, the growth in assay [7] was -74.6% (active); in assay [8], -41.5% (active); in assay [9], -75.4% (active); in assay [10], -42.3% (active); in assay [11] it was -44.9% (active); in assay [12], 26%. In addition, the growth is 17.9% in [13]; 1.55% (active) in assay [14]; 18.1% in assay [15]; 6.73% (active) in [16]; 8.01% (active) in [17]; 63.9% in [18]. The growth in assay [19] was 0.981% (active); in assay [20], -52.7% (active).
`O=S1(=O)CCN(Cc2ccccc2)CC1`: the growth in assay [1] is 98.4%; in [2] it was 110%; in assay [3], 96.7%; in assay [4] it was 103%; in assay [5], 79.5%; in assay [6] it was 104%. In addition, the growth is 104% in assay [7]; 95.3% in assay [8]; 107% in [9]; 103% in assay [10]; 101% in assay [11]; 112% in [12]. The growth in assay [13] is 105%; in assay [14] it was 121%; in assay [15] it was 92.2%; in assay [16], 97%; in assay [17], 95.6%; in assay [18], 105%. Besides, the growth in assay [19] is 90.3%; in assay [20], 92.8%.
On to `Nc1cccc(Nc2cc(S(=O)(=O)O)c(N)c3c2C(=O)c2ccccc2C3=O)c1`, for which the growth is 109% in [1]; 124% in assay [2]; 114% in assay [3]; 108% in [4]; 132% in [5]; 82.5% in assay [6]. In addition, the growth in assay [7] was 102%; in assay [8] it was 111%; in assay [9] it was 110%; in [10], 119%; in assay [11], 101%; in [12], 105%. Also, the growth in [13] is 107%; in [14], 119%; in [15], 101%; in assay [16] it was 118%; in assay [17] it was 101%; in [18], 97%. For the same compound, the growth in [19] is 103%; in assay [20] it was 96.7%.

The values are drawn from PubChem BioAssay (NCI).
